High-throughput results deposited in PubChem by National Center for Advancing Translational Sciences (NCATS).
Pf growth 96h: Primary qHTS for delayed death inhibitors of the malarial parasite plastid, 96 hour incubation | Potency, µM (doses to about 28.7 µM), inactives show top-dose activity change, negative = inhibition, actives largely listed as inhibitors | P. falciparum luciferase reporter growth, 96 h | 6.9% of 320,000 active; further: on the % scale 0 is the no-effect control and ±100 the full control effect
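Parasite growth measured via integrated firefly luciferase reporter in P. falciparum. Infected erythrocytes at 2% hematocrit, 0.05% parasitemia final were treated 96 hours at 37 C under 5% CO2, and luminescence was read.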
Pf growth 48h: Primary qHTS for delayed death inhibitors of the malarial parasite plastid, 48 hour incubation; 5.9% of 310,000 active; P. falciparum luciferase growth in erythrocytes, 48 h; Potency, µM (highest dose often 28.7 µM), for the others: at the highest dose activity change, negative = inhibition, most hits filed as inhibitors; AID 504832, 2011; further: on the % scale 0 is the no-effect control and ±100 the full control effect
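In quantitative HTS format, infected erythrocytes bearing luciferase-reporter parasites were treated for a single generation at 37 C. Luminescence after adding detection reagent served as the growth measure.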
NS1 inh: qHTS Assay for Inhibitors of Influenza NS1 Protein Function. AID 2326, 2010. 0.4% of 270,000 active. Potency, µM (doses to about 46.1 µM), for inactives: top-dose activity, positive = more growth; calls by dose curve; further: actives are rising curves; nearly all actives have a fitted effect of over 50% in size
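S. cerevisiae expressing influenza A NS1, grown in glucose, washed, then diluted 1:100 into pH 6.0 -URA galactose medium with 23 nl compound. Growth recovery read as OD600; NS1-free strain serves as control.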
HCV inhibitor: qHTS Assay for Inhibitors of Hepatitis C Virus (HCV); Huh7.5.1 HCVcc-Cre infection, luciferase reporter, 44 h; 3.4% of 340,000 active; Potency, µM (highest dose often 41.8 µM), for the others: top-dose activity change, negative = inhibition, actives largely listed as inhibitors; further: on the % scale 0 is the no-effect control and ±100 the full control effect
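Seed cells (1,000/well) for 4 h; treat with compound and infect with HCVcc-Cre, moi about 0.5. Incubate 44 h, then detect luciferase activity.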
Vaccinia mCherry: qHTS for Stage-Specific Inhibitors of Vaccinia Orthopoxvirus: mCherry Reporter Primary qHTS; 0.63% of 310,000 active; Potency, µM (titrated, usually from 36.5 µM), for inactives: at the top dose activity change, negative = inhibition, actives largely listed as inhibitors; Vaccinia virus mCherry reporter infection, fluorescence; calls by dose curve; tested in A549 cells; further: on the % scale 0 is the no-effect control and ±100 the full control effect; nearly all actives have a fitted effect of over 35% in size
VACV Venus inh: qHTS for Stage-Specific Inhibitors of Vaccinia Orthopoxvirus: Venus Reporter Primary qHTS | Vaccinia virus Venus reporter expression, fluorescence | Potency, µM (doses to about 36.5 µM), inactives show at the top dose activity change, negative = inhibition, most hits filed as inhibitors | 0.46% of 330,000 active | AID 720580, 2013; calls by dose curve; tested in A549 cells; further: on the % scale 0 is the no-effect control and ±100 the full control effect; nearly all actives have a fitted effect of over 30% in size
An asterisk follows results filed as active; i = inactive; ? = inconclusive; nt = no result shown; ! = not confirmed by another sample; [ ] = dose if it differs, or a comment. Most compounds without a hit are left out; they make up all but 11% or so of the library. Unless noted, the call rests on the fitted dose curve; in most records, active means well fitted inhibition curve with a large enough effect; inconclusive means small, poorly fitted or top-dose-only effect, or another doubt; inactive means no such curve, though single readings can be large or run the other way. Potency means the concentration at half of the fitted maximal effect.

SMILES	Pf growth 96h	Pf growth 48h	NS1 inh	HCV inhibitor	Vaccinia mCherry	VACV Venus inh
CCOc1ccc(OCC(O)CNC2CCN(Cc3ccccc3)CC2)cc1 (configuration not stated)	2.3µM*	2.6µM*	-2%	?	-13%	?
Cn1c2ccccc2c(=O)c2c(=O)n(-c3ccccc3)c(-c3ccc(C(C)(C)C)cc3)nc21	2.6µM*	1.9µM*	3%	?	nt	nt
Cc1cc(NC(=O)CCC(=O)N(CC(=O)NC2CCCC2)c2cccc(C)c2C)no1	nt	nt	nt	-15%	-14%	-7%
CCOC(=O)C1CCN(C(=O)c2cc(S(=O)(=O)N3CCCCCC3)ccc2OC)CC1	4.1µM*	?	nt	4%[8.37 µM]	-6%	-13%
O=C(CCCSc1ccc(Cl)cc1)Nc1cc(S(=O)(=O)N2CCOCC2)ccc1O	8.3µM*	?	nt	11%	nt	nt
Cc1cccc(NC(=O)c2cn(-c3ccccc3)nc2-c2ccccc2)c1	13µM*	-8%	3%	?	0%	-12%
CCCCCS(=O)(=O)c1oc(-c2cccs2)nc1S(=O)(=O)c1ccc(C)cc1	nt	nt	nt	nt	-27%	-28%
CCC(C)Sc1ccc(-c2nc3cnccn3c2NC2CCCCC2)cc1 (configuration not stated)	7.4µM*	7.4µM*	nt	?	-32%	?
CCOc1ccccc1NC(=O)COc1coc(CN2CCc3ccccc3C2)cc1=O	13µM*	-15%	nt	?	i	-8%
Cc1ccc(C)c(N=C2NC(=O)CS2)c1	50%	0%	-2%	1%	-12%	10%
CC(=O)CCS(=O)(=O)c1ccc(Oc2ccc(S(=O)(=O)CCC(C)=O)cc2)cc1	?	-24%	-14%	?	nt	-17%
COc1ccc(OCC(O)CN(CCO)CC(O)Cn2ccc3ccccc32)cc1 (configuration not stated)	7%	?	-3%	?	?	-24%
COc1ccc(OC)c(CC(NC(C)=O)C(=O)NC2CCN(c3c(Cc4ccccc4)c(C)nc4ncnn34)CC2)c1 (configuration not stated)	?	?	-6%	8%	i	-7%
COc1ccc(-c2cn(-c3ccc(C)c(C)c3)c(=S)[nH]2)cc1OC	2%	13µM*	10%	?	-2%	-10%
CCN1CCCC1CN(Cc1cc2c(C)cc(C)cc2[nH]c1=O)C(=O)NC1CCCCC1 (configuration not stated)	nt	9.3µM*	17%	-7%	nt	-23%
CCN(CC)CCOCCOc1ccccc1F	1%	nt	-2%	21%	i	-8%
Cn1cc(SCC(=O)Nc2ccc3c(c2)OCO3)c2ccccc21	?	nt	-81%	-6%	-18%	-24%
O=c1c2ccccc2nc2n1C(CSCc1ccc(Cl)cc1)CS2 (configuration not stated)	?	?	5%	10µM*	nt	?
Cc1cc(N2CCC(C)CC2)n2nc(C)c(-c3ccccc3)c2n1	2%	13%	3%	-19%	nt	nt
COc1cccc2sc(NNC(=O)COc3ccccc3)nc12	-41%[1.15 µM]	-6%	6%	?	nt	nt
COc1cccc(Nc2nc(CN3CCOCC3)nc3sc4c(c23)CCCC4)c1	?	15µM*	-1%	-9%	?	-27%
O=C(c1cccs1)N1CCCC(c2nc3c(nnn3Cc3c(Cl)cccc3Cl)c(=O)[nH]2)C1 (configuration not stated)	?	13µM*	-6%	-13%	-22%	-12%
COC(=O)[C@@]1(Cc2ccc(OC)cc2)[C@H]2c3cc(C(=O)N4CCCC4)n(CCn4cc([N+](=O)[O-])nc4C)c3C[C@H]2CN1C(=O)c1ccccc1	0.59µM*	?	10%	2%[8.37 µM]	i	-8%
CC(C)N(CCNCc1nnc(-c2ccccc2)o1)C(C)C	5%	12%	nt	18%	nt	nt
CCn1c(SCC(=O)Nc2cc3oc4ccccc4c3cc2OC)nnc1-c1cccs1	nt	?	-80%	10µM*	-8%	-20%
SMILES	Pf growth 96h	Pf growth 48h	NS1 inh	HCV inhibitor	Vaccinia mCherry	VACV Venus inh
CCCCC[C@H](O)/C=C/[C@H]1CCC(=O)[C@@H]1CCCCCCC(=O)N1CCCCC1CO (some centres not stated)	?	9.3µM*	8%	-26%	i	-24%
CC(C)CSc1nc2ccccc2n1CC(N)=O	-1%	0%	1%	10%	-19%	-5%
CCCNC(=O)c1ccc(S(=O)(=O)c2ccc(OC)cc2)c([N+](=O)[O-])c1	4%	12µM*	-7%	?	?	-13%
CC(=O)Nc1ccc(NC(=O)CSc2nc(C)nc3sc(C)c(C)c23)cc1	79%	-3%	9%	12%	-4%	-7%
CC1CCCC(C)N1C(=O)COC(=O)c1cc(S(=O)(=O)N2CCOCC2)ccc1Cl (configuration not stated)	5%	-21%	nt	-3%	i	-15%
CCOC(=O)Cc1csc(NC(=O)CCc2ccc(S(=O)(=O)N3CCOCC3)cc2)n1	?	2.6µM*	-3%	-18%	i	-16%
O=C(CSc1nc2c(c(=O)[nH]1)CCC2)Nc1ccc(F)cc1	37%	17%	4%	4%	10%	-7%
COc1ccc(-c2oc3ccc(-c4ccc5c(c4)OCO5)cc3c2C#CC2(O)CCCCC2)cc1	nt	nt	nt	?	-21%	-27%
CCCN(CC1CC1)C(=S)NC(=O)c1cc(Br)ccc1Cl	?	13µM*	nt	-2%	-14%	-17%
CC(=O)/C(=N/Nc1ccccc1Cl)Sc1nnc(C(O)c2ccccc2)n1-c1ccccc1 (configuration not stated)	8%	4%	3%	6%	-1%	-10%
CCCOc1cccc(C(=O)NC(=S)Nc2cccc(NC(=O)c3ccccc3Cl)c2)c1	2.9µM*	2%	?	-12%	-1%	-17%
Cc1cc(C)c2nc(N3CCC(C(=O)N4CCCC4)CC3)sc2c1	?	8.3µM*	-67%	-14%	-6%	-19%
NNC(=S)Nc1ccc(Cl)cc1	?	-8%	8%	16%	i	-16%
Cc1ccc(S(=O)(=O)N2CCN(C(=O)c3ccc(COc4ccccc4)o3)CC2)cc1	9.3µM*	12µM*	nt	?	nt	nt
CCN1C(=O)C2(Nc3ccccc3-c3nc4ccccc4n32)c2cc(OC)ccc21 (configuration not stated)	5%	9.3µM*	6%	16%	-28%	-13%
O=C(CSc1nc2cc(Cl)ccc2c(=O)n1Cc1ccco1)Nc1ccc(S(=O)(=O)N2CCOCC2)cc1	10µM*	?	?	?	i	-16%
COc1ccc(CN(C)CC(O)COC(c2ccc(OC)cc2)c2ccc(OC)cc2)cc1 (configuration not stated)	?	13µM*	3%	?	-1%	-21%
O=C(NCC(O)c1ccccc1)c1ccc(Cl)c(S(=O)(=O)N2CCCCC2)c1 (configuration not stated)	7%	?	-5%	10µM*	-27%	-26%
Cc1ccc(NC2=NC(c3ccc(C)cc3)n3c(nc(C)cc3=O)N2)cc1 (configuration not stated)	12µM*	?	-23%	-7%	nt	nt
CCCCN1CC(N2CCCCC2)CS1(=O)=O (configuration not stated)	nt	nt	nt	nt	48%	-5%
